From PubChem BioAssay (NCATS)
Records with an inconclusive call do not appear. Where a call stands in place of a potency, no number is given. Calls of active or inactive are those of the source. The call rests on the fitted dose curve; in most records, active means well fitted inhibition curve with a large enough effect; inconclusive means small, poorly fitted or top-dose-only effect; inactive means flat fitted curve, though single readings scatter.

These molecules were tested against Calcium and integrin-binding protein 1 (Homo sapiens) (UniProt Q99828) (assay: Primary qHTS for Identification of Calcium Integrin Binding Protein 1 (CIB1) Competitor (AID 1508620; further: top concentration of the series differs between compounds)). Details: CIB1-GST / FITC-alphaIIb peptide fluorescence polarization; series mostly up to 114 µM.
Method in brief: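 Fluorescence polarization competition: GST-tagged CIB1 (1 uM final) preincubated with compound 15 min at room temperature, then FITC-labelled alphaIIb peptide (100 nM final) added. After 15 min at room temperature, polarization read at Ex 480/Em 540.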

Chain of Calcium and integrin-binding protein 1 (Homo sapiens) (Q99828 whole entry, looked up): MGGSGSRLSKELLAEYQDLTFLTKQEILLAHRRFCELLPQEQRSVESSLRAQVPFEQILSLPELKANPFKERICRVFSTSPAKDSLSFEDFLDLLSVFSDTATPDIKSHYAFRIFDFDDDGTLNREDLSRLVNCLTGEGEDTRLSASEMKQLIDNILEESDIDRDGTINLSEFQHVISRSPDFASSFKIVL

Question: Cc1nc(NC(=O)N2CCCC2C(N)=O)sc1-c1ccnc(C(C)(C)C(F)(F)F)c1 (stereo not given) was tested. Which Potency did it give?
Answer: The Potency was “inactive”.

Question: How did the Potency turn out when C/C(=C\Cc1c(O)c(Cl)c(C)c(C=O)c1O)CC/C=C(\C)[C@H]1CC(=O)C(C)(C)O1 was run?
Answer: Its Potency is “inactive”.

Question: For CCn1c(=O)c(-c2ccc(Cl)cc2Cl)cc2cnc(Nc3ccc(N4CCNCC4)c(F)c3)nc21, which Potency is on record?
Answer: Its Potency is “inactive”.

Question: How did the Potency turn out when C=C[C@H](/C=C\c1ccc(O)cc1)c1ccc(O)cc1 was run?
Answer: The Potency was “inactive”.

Question: CC(C)(CNC(=O)c1cccc(-c2noc(C(F)(F)F)n2)c1)c1coc(-c2ccccc2)n1 was tested. Which Potency did it give?
Answer: Its Potency is “inactive”.

Question: Which Potency does the source give for COC1C(OC(=O)/C=C/C=C/C=C/C=C/C(=O)O)CCC2(CO2)C1C1(C)OC1CC=C(C)C (stereo not given) here?
Answer: Its Potency is “inactive”.

Question: Which Potency does the source give for Cn1cc(-c2cnn3c(N)c(Br)c(C4CCCNC4)nc23)cn1 (stereo not given) here?
Answer: Its Potency is “inactive”.

Question: How did the Potency turn out when CC(=O)C1=CCC2C3CC=C4CC(O)CC(O)C4(C)C3C(O)CC12C (stereo not given) was run?
Answer: The Potency was “inactive”.

Question: C=C(C(=O)OC)[C@@H]1CC=C2C=CC(=O)[C@H](C)[C@@]2(C)C1 was tested. Which Potency did it give?
Answer: The Potency was “inactive”.

Question: For CS/C=C/C(=O)O[C@@H]1CCC2=CC(=O)C(=C(C)C)C[C@]2(C)[C@H]1C, which Potency is on record?
Answer: Its Potency is “inactive”.

Question: How did the Potency turn out when C=C(COC(=O)C(O)C(O)CN)C12OC1C1(C)C(=CC2=O)C(O)C(O)CC1C (stereo not given) was run?
Answer: The Potency was “inactive”.

Question: With C=C[C@](C)(O)CC[C@H]1C(C)=CC(=O)[C@H]2C(C)(C)CCC[C@]12C as the molecule, how does the Potency read?
Answer: Its Potency is “inactive”.

Question: With CCN1CCC[C@@H]1CNC(=O)c1ccc2c(c1)NC(=O)c1cccc(C)c1S2 as the molecule, how does the Potency read?
Answer: The Potency was “inactive”.

Question: With C=CC(=O)N1CCC[C@@H](n2nc(-c3cccc(C(=O)Nc4ccc(C(C)C)c(C)c4)c3)c3c(N)ncnc32)C1 as the molecule, how does the Potency read?
Answer: Its Potency is “inactive”.

Question: For CC(C)=C1C[C@@]2(C)C(=CC1=O)CC[C@@H](OC(=O)/C(C)=C/CO)[C@@H]2C, which Potency is on record?
Answer: The Potency was “inactive”.

Question: With Cc1cccc(N2CCN(C(=O)c3cc(S(=O)(=O)N(C)C)ccc3N3CCCC3)CC2)c1C as the molecule, how does the Potency read?
Answer: Its Potency is “inactive”.

Question: For CN1c2c(nc(N)[nH]c2=O)NC[C@@H]1CNc1ccc(C(=O)N[C@@H](CCC(=O)O)C(=O)O)cc1, which Potency is on record?
Answer: The Potency was “inactive”.

Question: With CC12CCC3C1C(c1c(cc(O)c(C(=O)c4ccccc4)c1O)O2)C3(C)C (stereo not given) as the molecule, how does the Potency read?
Answer: The Potency was “inactive”.

Question: With Cn1nc(C(C)(C)C)cc1C(=O)N[C@@H](Cc1cccc(Cl)c1)C(=O)NCC#N as the molecule, how does the Potency read?
Answer: The Potency was “inactive”.

Question: For O=C(Nc1cccc([N+](=O)[O-])c1)c1cccc(S(=O)(=O)N2CCCCCC2)c1, which Potency is on record?
Answer: Its Potency is “inactive”.

Question: How did the Potency turn out when COc1cc(OC)c(NC(=O)c2ccc(Cc3cc4c(cc3C)C(C)(C)CCC4(C)C)o2)c(OC)c1 was run?
Answer: The Potency was “inactive”.

Question: Which Potency does the source give for C=C1CCC2C(C)(C)CCCC2(C)C1CC/C(C)=C\CO (stereo not given) here?
Answer: The Potency was “inactive”.

Question: CC(C)=CCc1cc2c(cc1O)OC[C@H]1c3ccc(O)cc3O[C@@H]21 was tested. Which Potency did it give?
Answer: The Potency was “inactive”.

Question: With CC(=O)OC[C@]12[C@H](OC(C)=O)C(=O)[C@@H]3[C@@H](O)[C@@]14O[C@@]3(C)COC(=O)c1cccnc1[C@@H](C)[C@H](C)C(=O)O[C@@H]([C@H](O)[C@@H]2OC(C)=O)[C@]4(C)O as the molecule, how does the Potency read?
Answer: Its Potency is “inactive”.

Question: Which Potency does the source give for COCC(c1ccc(C(F)(F)F)cc1)N1CCN(C2(C)CCN(C(=O)c3c(C)ncnc3C)CC2)CC1C (stereo not given) here?
Answer: Its Potency is “inactive”.
